Most compounds without a hit are left out; they make up all but 3% or so of the library.
CSC inhib – blocks cancer stem cells | 1.1% of 300,000 active | AID 2717 | inhibition, % at 7.5 µM | cancer stem cell-like cells viability, luminescence; in the data active means inhibition above about 75%; inconclusive means no clear call, values can overlap the other calls; tested in HMLE shEcad cells
IEC-6 tox – IEC-6 cytotoxicity, counter-screen for KLF5 inhibitors; AID 1825; 0.78% of 290,000 active; inhibition, % at 5 µM; luminescence viability; in the data active means inhibition above about 22%;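 further: 0% = plate median of test compound wells and 100% = cytotoxic reference compound wells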
aSyn 5UTR inh – 5' untranslated region of α-synuclein, MLPCN primary screen; alpha-synuclein 5'UTR reporter, inhibitor activity; inhibition, % (tested at 7.5 µM); 0.82% of 300,000 active; in the data active means inhibition above about 60%; inconclusive means no clear call, values can overlap the other calls;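 further: H4 neuroglioblastoma cells stably carrying SNCA 5'UTR luciferase fusion; 0% = DMSO wells and 100% = positive control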
SKKanGAS inh – blocks kanamycin growth of S. pyogenes SKKanGAS strain; BacTiter-Glo, 6 h; inhibition, % at 7.5 µM; 1.3% of 300,000 active;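 active means mean replicate score, as percent of positive control median, at least 50; inconclusive means mean below 50 but one replicate at or above 50; inactive means mean and every replicate below 50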;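 further: strain carries kanamycin resistance gene driven by streptokinase promoter and grows in 40 µg/ml kanamycin; loss of luminescence reflects streptokinase promoter inhibition or plain growth inhibition; 0% = median of DMSO wells and 100% = positive control at its reference dose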
KLF5 inhibitor – kruppel-like factor 5 inhibition. DLD-1 KLF5 promoter-luciferase reporter, luminescence. inhibition, % at 5 µM. 0.23% of 290,000 active. AID 1700;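 active means inhibition above a per-plate limit of that plate's mean compound inhibition plus 3 SD, cut at about 60% in these data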;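 further: 0% = DMSO wells and 100% = LY294002 at 200 µM; higher means less KLF5 promoter-driven luciferase light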
Active calls of the source: *; ? = inconclusive; · = not tested or not shown.

SMILES	CSC inhib	IEC-6 tox	aSyn 5UTR inh	SKKanGAS inh	KLF5 inhibitor
O=C(CC1SC(=Nc2ccccc2)N(CCc2c[nH]c3ccccc23)C1=O)Nc1ccccc1F (centres undefined)	81.1*	-4.4	-28.0	85.8*	9.7
O=C(NS(=O)(=O)Nc1ccccn1)c1c[nH]c2ccccc12	-8.7	5.0	31.7	-0.2	-8.0
CN(C)CCNC(NC(=O)c1cccs1)C(Cl)(Cl)Cl (centres undefined)	-0.4	0.4	0.7	-0.3	-6.4
Cc1nc2c(C(=O)NCCC(C)C)c[nH]n2c(=O)c1Cc1ccccc1F	57.7	6.4	5.2	92.5*	-5.9
CC(C)C[C@H](NC(=O)c1nc[nH]c1C(=O)NCC(=O)OC(C)(C)C)C(=O)OC(C)(C)C	-3.6	·	21.3	8.9	·
CCOc1ccc(/C=N/OCC(=O)NCc2ccc3c(c2)OCO3)cc1OC	·	-3.0	0.0	0.6	-6.5
O=C1c2ccccc2CCCC12N=NCC2c1cccc2ccccc12 (centres undefined)	·	-1.8	1.0	49.8*	-4.9
S=C(NCc1ccccc1)N1CCN(C(=S)NCc2ccccc2)CC1	-9.7	·	·	·	·
O=S(=O)(c1ccc2c(c1)C(=NO)c1cc(S(=O)(=O)N3CCCCC3)ccc1-2)N1CCCCC1	122.1*	8.6	96.5*	9.4	-6.0
CC(C)(C)OC(=O)[C@H](Cc1ccccc1)NC(=O)c1[nH]cnc1C(=O)Nc1cccc(Cl)c1	96.9*	·	14.1	72.2*	·
C(=C\n1nnc2ccccc21)/c1ccc[nH]1	-1.3	·	-72.3	0.2	·
CO[C@H]1/C=C/O[C@@]2(C)Oc3c(C)c(O)c4c(O)c(c(C=NN5CCN(C)CC5)c(O)c4c3C2=O)NC(=O)/C(C)=C\C=C\[C@H](C)[C@H](O)[C@@H](C)[C@@H](O)[C@@H](C)[C@H](OC(C)=O)[C@@H]1C	-0.5	·	·	·	·
O=C(NC(=S)NNC(=O)c1ccccc1O)c1ccco1	14.8	3.5	-98.6	64.9*	2.1
COc1cc(C(=O)NC(=S)NNC(=O)[C@H]2C[C@@H]2c2ccccc2)cc(OC)c1OC	6.4	8.0	-5.3	90.4*	-9.2
CN(C)CCCn1c(SCC(=O)Nc2nc(-c3cccc(Br)c3)cs2)nc2ccccc2c1=O	?	-0.4	-32.5	97.0*	-5.5
O=C(/C=C/c1ccccc1)Nc1cc(NC(=O)/C=C/c2ccccc2)cc(C(=O)O)c1	-5.3	-4.2	-21.3	9.3	-3.8
Oc1ccc(-c2csc(Nc3ccccn3)n2)c(O)c1	103.2*	11.5	-133.9	1.3	-121.0
O=C(NCc1ccccc1)C1=C[C@H](c2csc3ccccc23)C[C@H](OCc2ccc(CO)cc2)O1	14.0	·	18.2	27.9	·
Cc1cccc(-n2nc(C(=O)c3ccco3)cc(-c3nc4ccccc4[nH]3)c2=N)c1	19.1	3.4	-18.5	?	1.1
OCCNCc1ccc(OCc2ccc(Cl)cc2Cl)cc1	-4.8	10.4	-83.8	7.6	-54.8
COCCCNC(=S)Nc1ccc(CC(=O)O)cc1	-0.3	-4.6	20.9	-5.1	-29.7
CCOc1ccc(NC(=O)CCC(=O)N/N=C2\CCCc3ccccc32)cc1	-1.6	2.9	·	·	-7.3
Brc1ccc(-c2cn3nc4c(nc3n2)CCCC4)cc1	-1.6	7.6	93.1*	11.1	-103.3
CCCc1nc2ccccc2c(=O)n1NC(=O)c1c(O)c2cccc3c2n(c1=O)CCC3	-10.6	0.9	15.3	73.0*	-17.4
CCN(CC)c1nc(-c2ccc(C(=O)NN)cc2)nc(-c2ccc(C(=O)NN)cc2)n1	-5.7	-7.1	5.2	32.9	-20.1
SMILES	CSC inhib	IEC-6 tox	aSyn 5UTR inh	SKKanGAS inh	KLF5 inhibitor
CCOC(=O)c1c(C)sc2c1N(C(=O)CCl)c1cc(Cl)ccc1S2	129.8*	12.6	42.1	-2.7	8.7
CCn1cc2nc(SCC(=O)Nc3ccc(OC)c(OC)c3)n(Cc3ccc(OC)cc3)c(=O)c2n1	-3.5	0.8	31.1	1.5	-0.6
Cc1cc(/C=N/n2cnnc2)c(C)n1-c1ccc(Cl)cc1	-12.7	7.2	16.1	-1.0	-1.9
CC(C)(C)c1ccc(-c2cc(C(=O)NNC(=O)Nc3ccccc3)c3ccccc3n2)cc1	4.9	1.4	-124.0	56.3*	-92.2
C[C@@H]1CN([C@@H](C)CO)C(=O)Cc2cc(NS(=O)(=O)c3ccccc3)ccc2O[C@H]1CN(C)Cc1ccncc1	-17.0	·	·	·	·
C(=N\Nc1nc(Nc2ccccc2)nc(Nc2ccccc2)n1)/c1cccnc1	·	28.6*	-23.3	?	6.6
CCCc1nc2cc3c(cc2[nH]1)n(C)c(=O)n3C	-5.2	0.0	-2.8	-1.6	-10.8
O=[N+]([O-])c1ccc(-c2nc(Nc3cccc(O)c3)c3ccccc3n2)cc1	94.4*	2.2	20.5	?	-20.4
CCCCC[C@H](O)/C=C/[C@H]1[C@H](O)CC(=O)[C@@H]1CCCCCCC(=O)O	-0.3	·	20.7	5.0	·
C(=C\c1nc2ccccc2[nH]1)/c1ccccc1	81.7*	16.8	46.8	22.3	-39.8
Cc1cc(NC(=O)CSc2nc(-c3ccco3)cc(C(F)(F)F)n2)no1	-20.3	45.6*	68.9*	1.1	39.4
CSc1ccc(/C=N/NC(=O)CNc2cccc3ccccc23)cc1	3.9	3.9	3.6	0.7	-25.4
COC(=O)C1=C(C)N(Cc2ccccc2)C(=NCc2cccc(C(F)(F)F)c2)N[C@H]1c1cccc(F)c1	110.5*	4.1	?	20.3	-7.4
c1ccc(N(c2ccccc2)c2nc(N3CCCC3)nc(-n3ccnc3)n2)cc1	101.2*	3.0	-5.2	78.5*	-72.2
O=C(NC(=S)NNC(=O)c1cc2ccccc2cc1O)c1ccco1	25.3	-2.7	5.6	98.0*	3.4
N=C1SC(c2ccccc2)C(=O)N1c1ncc(Cc2ccccc2Cl)s1 (centres undefined)	-7.8	0.0	17.0	116.2*	-13.1
Cc1ccc(/C=N/NC(=O)c2cc(-c3cccnc3)nc3ccccc23)cc1	42.1	5.2	80.9*	1.4	-5.7
O=C1[C@@H]2Cc3c([nH]c4ccccc34)C(c3cccc([N+](=O)[O-])c3)N2C(=O)CN1CCCO (some centres undefined)	-8.5	0.9	30.2	3.9	-21.2
COc1ccccc1-[n+]1c(C)cc(/C=C2\Sc3ccccc3N2C)cc1C	67.7	1.3	52.9	45.1	7.9
CCN(CC)S(=O)(=O)c1ccc(C)c(C)c1	-0.1	-3.7	15.9	2.3	-11.5
COc1ccccc1NC(=O)OCC#CCOC(=O)Nc1ccccc1OC	9.8	-0.8	-36.3	1.5	-2.8
Cc1cc(NS(=O)(=O)c2ccc(NC(=O)CSc3nc4sc(C(=O)O)c(C)c4c(=O)[nH]3)cc2)no1	·	3.2	18.8	6.2	5.0
CCCn1c2c(c(O)c(C(=O)Nc3nc(C)cs3)c1=O)CCCC2	·	2.2	-39.5	5.3	-11.2
Cc1ccc2[nH]c3c(=O)n(CC(=O)Nc4ccccc4N4CCN(C)CC4)ncc3c2c1	-13.5	-4.7	8.6	-1.3	-28.0
Cc1ccc(N2C(=O)c3ccccc3C2O)nc1 (centres undefined)	49.9	17.1	72.7*	31.7	-50.4
